Among all 5,500 compounds or so, about 2,000 (36%) were called active. Another 18% or so got no clear call; they are omitted. No stated cut-off is given here; in the data, active means normalized growth mostly below about 0.91 (no sharp cut-off); inconclusive means no clear call, values can overlap the other calls; inactive means mostly above about 0.92. Some of the results follow.
Test: chemical genetic growth profiling, strain panel (AID 1159580);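 further: tested at 20 µM; growth read once vehicle control cultures reached saturation at 30 °C; 1 = growth at the plate median or of vehicle wells; lower values mean less growth of the strain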
Conditions: growth OD
[1] = S. cerevisiae deletion strains, locus YPL055C, strain LGE1, active compounds read low

Measured: normalized growth

C=CC[C@H](N)C(=O)O
inactive: S. cerevisiae deletion strains, locus YAL040C, strain CLN3, active compounds read low 0.997 | S. cerevisiae deletion strains, locus YCL061C, strain MRC1 (second series), active compounds read low 1.01 | S. cerevisiae deletion strains, locus YDR363W, strain ESC2, active compounds read low 0.962 | S. cerevisiae deletion strains, locus YER002W, strain NOP16, active compounds read low 1.01 | S. cerevisiae deletion strains, locus YNL175C, strain NOP13, active compounds read low 1.01 | S. cerevisiae deletion strains, locus YNL197C, strain WHI3, active compounds read low 0.976 | S. cerevisiae deletion strains, locus YNL224C, strain SQS1, active compounds read low 0.972 | S. cerevisiae deletion strains, locus YOR083W, strain WHI5 (second series), active compounds read low 0.974 | [1] 0.99

COc1cccc(C2SCc3cc(C)c(C)cc3CS2)c1O
inactive: S. cerevisiae deletion strains, locus YBR229C, strain ROT2, active compounds read low 0.994 | S. cerevisiae deletion strains, locus YCL061C, strain MRC1, active compounds read low 0.998 | S. cerevisiae deletion strains, locus YDL101C, strain DUN1, active compounds read low 0.992 | S. cerevisiae deletion strains, locus YDL134C, strain PPH21, active compounds read low 1.02 | S. cerevisiae deletion strains, locus YDR150W, strain NUM1, active compounds read low 0.932 | S. cerevisiae deletion strains, locus YEL061C, strain CIN8, active compounds read low 1.03 | S. cerevisiae deletion strains, locus YGR078C, strain PAC10, active compounds read low 1.01 | S. cerevisiae deletion strains, locus YHR030C, strain SLT2, active compounds read low 1.01 | S. cerevisiae deletion strains, locus YHR087W, strain rtc3, active compounds read low 1.01 | S. cerevisiae deletion strains, locus YJR043C, strain POL32, active compounds read low 0.972 | S. cerevisiae deletion strains, locus YJR075W, strain HOC1, active compounds read low 0.985 | S. cerevisiae deletion strains, locus YKL190W, strain CNB1, active compounds read low 1.02 | S. cerevisiae deletion strains, locus YLR039C, strain RIC1, active compounds read low 1.07 | S. cerevisiae deletion strains, locus YLR058C, strain SHM2 (second series), active compounds read low 1.03 | S. cerevisiae deletion strains, locus YLR085C, strain ARP6, active compounds read low 1.04 | S. cerevisiae deletion strains, locus YLR262C, strain YPT6, active compounds read low 1.05 | S. cerevisiae deletion strains, locus YML094W, strain GIM5, active compounds read low 0.999 | S. cerevisiae deletion strains, locus YMR219W, strain ESC1, active compounds read low 1 | S. cerevisiae deletion strains, locus YMR263W, strain SAP30, active compounds read low 0.902 | S. cerevisiae deletion strains, locus YNL153C, strain GIM3, active compounds read low 0.988 | S. cerevisiae deletion strains, locus YNL298W, strain CLA4 (second series), active compounds read low 0.986 | S. cerevisiae deletion strains, locus YNL322C, strain KRE1, active compounds read low 1.01 | S. cerevisiae deletion strains, locus YNR030W, strain Alg12, active compounds read low 0.982 | S. cerevisiae deletion strains, locus YOL006C, strain TOP1, active compounds read low 1.12 | [1] 0.904 | S. cerevisiae deletion strains, locus YPL241C, strain CIN2, active compounds read low 0.957 | S. cerevisiae deletion strains, locus YPR135W, strain CTF4, active compounds read low 1.01 | S. cerevisiae strains, strain wild type, active compounds read low 1.01
